# mHTT CaM bind – mutant huntingtin-calmodulin interaction inhibitors – biochemical, AlphaScreen, primary screen; P42858; AlphaScreen His-mHTT/GST-CaM binding, luminescence; inhibition, % at 15 µM; 3.6% of 190,000 active; AID 1671202, 2021;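 further: 0% = both proteins with DMSO and 100% = one protein alone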
# Pf apPOL block – Pf-apPOL inhibitors, biochemical, fluorescence | Plasmodium falciparum apicoplast DNA polymerase (apPOL) | Recombinant Pf-apPOL, molecular beacon fluorescence, 1.5 h | inhibition, % at 10 µM | 0.25% of 210,000 active | AID 1794808, 2022
# The depositor's hits bear a star; i = inactive; x = not tested or not shown; + = active, no number. The sample as a whole holds a higher share of hits than the screen did. No stated cut-off is given here; in the data, active means inhibition above about 50%; inactive means the rest.
SMILES,mHTT CaM bind,Pf apPOL block
COc1ccc(-c2nc3ccccn3c2NC(=O)C2CCCCC2)cc1OC,59*,-5
COc1ccc(NC(=O)c2cc3c(n2C)CCN(Cc2cccc(C)c2)C3)c(OC)c1,63*,-1
COc1cc(C=C2C(=O)c3ccccc3C2=O)ccc1OCc1ccc(C(=O)O)cc1,6,3
c1ccc(-n2ncc3c(NCc4cccs4)ncnc32)cc1,1,-2
O=C1CSC(=Nc2cnn(COc3ccc(Br)cc3)c2)N1C1CC1,-6,x
CN(c1cc(C(F)(F)F)ccn1)N1C(=O)c2ccccc2C1=O,x,-4
Cc1ccc(C(=O)NCCCCc2ccccc2)o1,1,4
COc1ccccc1NC1=CC(=NS(=O)(=O)c2ccccc2)c2ccccc2C1=O,94*,3
CC(=O)Nc1nc(-c2ccc(Cl)cc2Cl)nc2c1c(=O)oc1ccccc12,-6,-3
CCN1c2cc(F)ccc2C(=O)NC12CCN(C(=O)c1ccc(C)cc1)CC2,-8,1
CCNC(=O)c1cncc(-c2ccc(F)cc2F)c1,5,38
O=C(Nc1cccc(F)c1)N1CCC2(CC1)Nc1ccccc1-n1cccc12,71*,2
CCn1c(N2CCC(C(=O)Nc3cccc(OC)c3)CC2)cc(=O)n(C)c1=O,44,0
Cc1ccc(C)c(C(Nc2ccccn2)c2ccc3cccnc3c2O)c1 (stereo unspecified),97*,4
Cc1ccc2[nH]cc(CCN3CC(C(=O)Nc4ccc(C)c(Cl)c4)CC3=O)c2c1 (stereo unspecified),86*,-1
Cn1nc(-c2nc(-c3ccccc3)no2)c2c1CCN(S(=O)(=O)c1ccc(C#N)cc1)C2,-7,-2
CCCC(=O)Nc1ccc(NC(=O)c2ccc(C)cc2)cc1,5,-4
O=C(NCc1ccccn1)C1Cc2ccccc2N2CCN(c3ccccc3)CC12 (stereo unspecified),38,-12
CCOC(=O)[C@@H]1CSCCS(=O)(=O)N1Cc1ccc(C(F)(F)F)cc1,-5,-6
Cc1cc(=O)n(CC(=O)Nc2cc(F)cc(F)c2)c(N2CCCCC2)n1,-21,0
O=C(Nc1nc(-c2cc([N+](=O)[O-])cs2)cs1)c1ccc2ncsc2c1,24,8
C[n+]1ccc(/C=C/c2ccccc2F)c2ccccc21,6,-4
CC1=CC(=O)C=C/C1=N\OC1=C(O/N=C2\C=CC(=O)C=C2C)C(=O)c2ccccc2C1=O,+,6
O=C(c1cc(Cl)ccc1F)N1CCc2nc(-c3ccccc3)ncc2C1,-4,-4
COc1ccc(CC(=O)Nc2nnc(C3CC(=O)N(c4ccc(OC)cc4)C3)o2)cc1 (stereo unspecified),15,-4
SMILES,mHTT CaM bind,Pf apPOL block
Nc1ccccc1-c1nnc(SCc2ccccc2)[nH]c1=O,2,4
CCC(C)NC(=O)c1c2c(nc3ccc(F)cc13)CCC2 (stereo unspecified),23,-2
O=C(Nc1ccc2c(c1)C(=O)NCC2)c1cc(Cl)ccc1Cl,-5,9
CN(CC1(C)CCOCC1)S(=O)(=O)c1cn(C)cn1,-4,0
CCOc1ccc(C(O)c2nccn2C)cc1 (stereo unspecified),-2,1
O=C(CN1C(=O)CCCc2ccccc21)NCc1ccc(F)cc1,0,2
O=C1C(Nc2ccc(O)cc2)=CC(=NS(=O)(=O)c2ccc(Cl)cc2)c2ccccc21,98*,0
O=C1S/C(=C\c2ccc(O)cc2)C(=O)N1c1ccc(O)cc1,55*,-4
CC(=O)NC(c1ccc(C)cc1)c1cc([N+](=O)[O-])c2cccnc2c1O (stereo unspecified),100*,-7
CCOc1ccc(C2C(=O)c3ccccc3C2=O)cc1,-4,-1
CN(C)c1ccc(C2NC(=O)c3c(sc4c3CCCC4)N2)cc1 (stereo unspecified),26,12
O=C(Nc1ccc(F)cc1Cl)C1CCc2sc(C(=O)N3CCOCC3)cc2C1 (stereo unspecified),-1,1
Cc1nc2ccccn2c1-c1csc(Nc2ccc(N)cc2)n1,63*,1
COc1ccc(-n2c(-c3cccc(OC)c3)cn3c4c(=O)n(C)c(=O)n(C)c4nc23)cc1,5,-8
Cc1cc(C(F)F)nc(S[C@H]2C/C(=N/O)[C@@H]3OC[C@H]2O3)n1,i,x
COc1ccc(C2C(C(=O)Nc3ccc(F)c(Cl)c3)CC(=O)N2c2ccc(OC)cc2)cc1 (stereo unspecified),100*,-5
Oc1nc(Nc2ccccc2)sc1C=C1C=Nc2ccccc21,69*,0
COc1ccc(/C=C2\C(C)=C(C#N)c3nc(N)c(C#N)c(C)c32)c(OC)c1,8,-2
Cn1c(C(=O)N2CCN(c3ccc(F)cc3)CC2)cc2c1CCN(Cc1ccccc1)C2,85*,3

# Source: PubChem BioAssay (University of Kansas High Throughput Screening Laboratory)
